Measured values: PubChem BioAssay
Where “and” joins values, the source holds several entries; their conditions need not be identical. Equal entries are not always repeated. Calls of active or inactive are those of the source. Cut-off read from the data, not from the text of the source, unless noted: active = parasite load remaining mostly below about 12% (no sharp cut-off); inactive = mostly above about 10%.

Assays:
[1] = liver-stage malaria parasite growth inhibition, primary screen, cell-based, HepG2, luciferase luminescence, HepG2 viability (AID 624349);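 note: 100% = mean of DMSO negative control wells on the same plate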; settings: P. berghei liver stage in HepG2, luciferase luminescence, concentration not given here; parasite load remaining: stronger effect = lower value; viability: measured here: HepG2 viability without parasites
[2] = stimulators of nuclear beta-catenin in C2C12, primary screen, imaging, WNT3A-conditioned medium, mouse C2C12, NPC library (AID 1117326; in the data active = nuclear beta-catenin stimulation mostly above about 4.2%, no sharp cut-off; inactive = mostly below about 10%; note: reference of the scale not given here); settings: stronger effect = higher value
[3] = stimulators of insulin release from INS-1E, primary screen, cell-based, 5 mM glucose, NPC library (AID 1117329;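 active = compound raises insulin release from rat beta cells at 5 mM glucose, no numeric limit stated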; note: reference of the scale not given here); settings: rat INS-1E insulin secretion, at 10 µM, stronger effect = higher value
[4] = growth inhibition of GSK3B-pretreated HCT116 cells – cell-based, CellTiter-Glo, 0.2 to 20 µM (AID 1117336;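 active = compounds lowering colon cancer cell viability after pretreatment blocking the GSK3B kinase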); settings: HCT116 viability after GSK3B inhibitor, at 20 µM, stronger effect = higher value
[5] = inhibition of endothelial tube formation, primary screen, imaging, VEGF stimulated, CD31 staining, tube area, NPC library (AID 1117340;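 active = compound that reduces growth-factor-driven endothelial tube area in a mixed cell culture, no cutoff stated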); settings: VEGF-stimulated ADSC/ECFC co-culture, at 10 µM, stronger effect = higher value
[6] = glucagon-like peptide 1 release enhancers, primary assay, NCI-H716 cell line, NPC library (AID 1117341;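 active = compound raises GLP1 secretion from the human gut endocrine cells, with no numeric limit stated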; note: reference of the scale not given here); settings: NCI-H716 cells, at 10 µM, stronger effect = higher value
[7] = HCT116 colon cancer cell growth inhibition, primary screen, CellTiter-Glo luminescence, NPC library (AID 1117342;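 active = compounds that lower survival of HCT116 colon cancer cells in the luminescence readout, no numeric limit stated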); settings: at 20 µM (top of the series)
[8] = CellTiter-Glo luminescent readout of SW480 viability loss, NPC library primary (AID 1117343;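 active = compounds that lower viability of the colon cancer cells in the luminescence readout, with no numeric limit stated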); settings: CellTiter-Glo luminescence; at 20 µM (top of the series)
[9] = decreased DLD-1 cellular survival, CellTiter-Glo luminescent readout, NPC compound collection, primary HTS (AID 1117346;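 active = compounds that lower survival of DLD-1 colon cancer cells in the luminescence readout, no cutoff given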); settings: DLD-1 viability, CellTiter-Glo luminescence; at 20 µM (top of the series)
[10] = target: 6-phosphogluconate dehydrogenase, decarboxylating (Homo sapiens) (UniProt P52209); test: 6PGD enzyme inhibitors, primary screen, biochemical, human, recombinant enzyme, NADPH absorbance (AID 1159550;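 active = at least 20% inhibition of 6-phosphogluconate dehydrogenase activity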); settings: recombinant 6PGD, NADPH absorbance 341 nm; at 10 µM; stronger effect = higher value
6-phosphogluconate dehydrogenase, decarboxylating (Homo sapiens), sequence (P52209 whole entry, looked up): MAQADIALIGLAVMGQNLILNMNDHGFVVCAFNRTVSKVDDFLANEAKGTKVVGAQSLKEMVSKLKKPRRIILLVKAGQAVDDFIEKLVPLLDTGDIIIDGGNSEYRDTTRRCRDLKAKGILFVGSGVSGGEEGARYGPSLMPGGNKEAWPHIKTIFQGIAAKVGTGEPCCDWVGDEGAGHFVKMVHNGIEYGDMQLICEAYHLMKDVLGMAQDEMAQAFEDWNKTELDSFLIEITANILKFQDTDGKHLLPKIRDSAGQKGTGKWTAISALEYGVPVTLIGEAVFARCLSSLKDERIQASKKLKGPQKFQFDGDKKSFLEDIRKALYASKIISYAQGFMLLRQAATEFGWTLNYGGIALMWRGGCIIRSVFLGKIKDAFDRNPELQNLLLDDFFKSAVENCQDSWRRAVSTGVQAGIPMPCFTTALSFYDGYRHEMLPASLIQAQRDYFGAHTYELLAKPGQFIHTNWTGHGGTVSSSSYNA

CC1=C(C(=O)O)N2C(=O)[C@@H](NC(=O)[C@H](N)c3ccc(O)cc3)[C@H]2SC1
parasite load remaining [1]: 116% (inactive) and 83.6% (inactive)
viability [1]: 96.4% and 77.7%
nuclear beta-catenin stimulation ([2]; at 10 µM): 1.8% (inactive)
nuclear beta-catenin stimulation ([2]; stimulation, at 2 µM): 3.3%
insulin secretion stimulation [3]: -0.5% (inactive)
viability decrease [4]: -2.2% (inactive)
tube area decrease [5]: -4.7% (inactive)
GLP1 secretion stimulation [6]: -0.3% (inactive)
inhibition of viability [7]: 7.3% (inactive)
viability decrease (inhibition) [8]: 7.8% (inactive)
viability decrease (inhibition) [9]: 7.3% (inactive)
inhibition [10]: -1.37% (inactive)

O=c1cc[nH]c(=S)[nH]1
parasite load remaining [1]: 64% (inactive)
viability [1]: 87.2%
nuclear beta-catenin stimulation ([2]; at 10 µM): -0.3% (inactive)
nuclear beta-catenin stimulation ([2]; stimulation, at 2 µM): 1.5%
insulin secretion stimulation [3]: -0.7% (inactive)
viability decrease [4]: -5.7% (inactive)
tube area decrease [5]: 11.6% (inactive)
GLP1 secretion stimulation [6]: -6.9% (inactive)
inhibition of viability [7]: 1.83% (inactive)
viability decrease (inhibition) [8]: -9.6% (inactive)
viability decrease (inhibition) [9]: -8.5% (inactive)
inhibition [10]: 13.5% (inactive)

CC(=O)Nc1c(I)cc(I)c(C(=O)O)c1I
parasite load remaining [1]: 151% (inactive) and 81.4% (inactive)
viability [1]: 82.9% and 215%
nuclear beta-catenin stimulation ([2]; at 10 µM): -0.1% (inactive)
nuclear beta-catenin stimulation ([2]; stimulation, at 2 µM): 1.9%
insulin secretion stimulation [3]: 0.6% (inactive)
viability decrease [4]: -43.4% (inactive)
tube area decrease [5]: 34.2% (inactive)
GLP1 secretion stimulation [6]: 0.7% (inactive)
inhibition of viability [7]: 4.5% (inactive)
viability decrease (inhibition) [8]: -4.3% (inactive)
viability decrease (inhibition) [9]: 0.1% (inactive)
inhibition [10]: -3.44% (inactive)

CCCCC(CC)CN=C(N)NC(N)=NCCCCCCN=C(N)NC(N)=NCC(CC)CCCC (centres undefined)
parasite load remaining [1]: -0.04% (inactive) and -6.78% (inactive)
viability [1]: 41.3% and 33.2%
nuclear beta-catenin stimulation ([2]; at 10 µM): -3.7% (inactive)
nuclear beta-catenin stimulation ([2]; stimulation, at 2 µM): -1.8%
insulin secretion stimulation [3]: 22.3% (active)
viability decrease [4]: 99.1% (active)
tube area decrease [5]: 108% (active)
GLP1 secretion stimulation [6]: 0% (inactive)
inhibition of viability [7]: 99.6% (active)
viability decrease (inhibition) [8]: 97% (active)
viability decrease (inhibition) [9]: 102% (active)
inhibition [10]: -3.86% (inactive)

CN(Cc1cc(Br)cc(Br)c1N)C1CCCCC1
parasite load remaining [1]: 167% (inactive) and 46% (inactive) and 10.9% (inactive)
viability [1]: 89% and 109% and 68%
nuclear beta-catenin stimulation ([2]; at 10 µM): -0.1% (inactive)
nuclear beta-catenin stimulation ([2]; stimulation, at 2 µM): -0.5%
insulin secretion stimulation [3]: 6.9% (inactive)
viability decrease [4]: 87.5% (active)
tube area decrease [5]: 7.5% (inactive)
GLP1 secretion stimulation [6]: -1.6% (inactive)
inhibition of viability [7]: 80.7% (active)
viability decrease (inhibition) [8]: 125% (active)
viability decrease (inhibition) [9]: 97.2% (active)
inhibition [10]: 16% (inactive)

CO[C@@]1(NC(=O)C(C(=O)O)c2ccc(O)cc2)C(=O)N2C(C(=O)O)=C(CSc3nnnn3C)CO[C@@H]21 (some centres undefined)
parasite load remaining [1]: 95.7% (inactive) and 71.7% (inactive)
viability [1]: 77.5% and 90.5%
nuclear beta-catenin stimulation ([2]; at 10 µM): 1.6% (inactive)
nuclear beta-catenin stimulation ([2]; stimulation, at 2 µM): -0.2%
insulin secretion stimulation [3]: -0.4% (inactive)
viability decrease [4]: 23.9% (inactive)
tube area decrease [5]: 10.2% (inactive)
GLP1 secretion stimulation [6]: 1.3% (inactive)
inhibition of viability [7]: 2.9% (inactive)
viability decrease (inhibition) [8]: 25.1% (inactive)
viability decrease (inhibition) [9]: -26% (inactive)
inhibition [10]: 3.95% (inactive)

COc1ccnc(CS(=O)c2nc3ccc(OC(F)F)cc3[nH]2)c1OC (centres undefined)
parasite load remaining [1]: 154% (inactive) and 46.8% (inactive) and 36.5% (inactive)
viability [1]: 91.7% and 94.9% and 116%
nuclear beta-catenin stimulation ([2]; at 10 µM): -0.4% (inactive)
nuclear beta-catenin stimulation ([2]; stimulation, at 2 µM): 1.1%
insulin secretion stimulation [3]: 1.2% (inactive)
viability decrease [4]: 20.6% (inactive)
tube area decrease [5]: -16.8% (inactive)
GLP1 secretion stimulation [6]: -0.9% (inactive)
inhibition of viability [7]: 5.27% (inactive)
viability decrease (inhibition) [8]: -0.2% (inactive)
viability decrease (inhibition) [9]: -5.4% (inactive)
inhibition [10]: 11.1% (inactive)

COc1cc2c3cc1Oc1cc(ccc1O)C[C@@H]1c4c(cc(OC)c(O)c4Oc4ccc(cc4)C[C@@H]3N(C)CC2)CC[N+]1(C)C
parasite load remaining [1]: 55.9% (inactive) and 65.3% (inactive)
viability [1]: 118% and 192%
nuclear beta-catenin stimulation ([2]; at 10 µM): 3.1% (inactive)
nuclear beta-catenin stimulation ([2]; stimulation, at 2 µM): -0.1%
insulin secretion stimulation [3]: -0.3% (inactive)
viability decrease [4]: -3% (inactive)
tube area decrease [5]: 13.9% (inactive)
GLP1 secretion stimulation [6]: -1.7% (inactive)
inhibition of viability [7]: -1.93% (inactive)
viability decrease (inhibition) [8]: 5.3% (inactive)
viability decrease (inhibition) [9]: -2.9% (inactive)
inhibition [10]: 0.384% (inactive)

CCN1CCCC(OC(=O)C(c2ccccc2)c2ccccc2)C1 (centres undefined)
parasite load remaining [1]: 78.7% (inactive) and 105% (inactive) and 40.1% (inactive)
viability [1]: 75.6% and 65.9% and 85.9%
nuclear beta-catenin stimulation ([2]; at 10 µM): 0.6% (inactive)
nuclear beta-catenin stimulation ([2]; stimulation, at 2 µM): 2.6%
insulin secretion stimulation [3]: 133% (active)
viability decrease [4]: 3.4% (inactive)
tube area decrease [5]: 18.5% (inactive)
GLP1 secretion stimulation [6]: 1.3% (inactive)
inhibition of viability [7]: 68.8% (active)
viability decrease (inhibition) [8]: 71.6% (active)
viability decrease (inhibition) [9]: 46.5% (inactive)
inhibition [10]: -9.18% (inactive)

CCOC(=O)OC(C)OC(=O)[C@@H]1N2C(=O)[C@@H](NC(=O)[C@H](N)c3ccccc3)[C@H]2SC1(C)C (some centres undefined)
parasite load remaining [1]: 83% (inactive) and 78.3% (inactive)
viability [1]: 104% and 79.2%
nuclear beta-catenin stimulation ([2]; at 10 µM): 1.2% (inactive)
nuclear beta-catenin stimulation ([2]; stimulation, at 2 µM): 2.5%
insulin secretion stimulation [3]: 0.3% (inactive)
viability decrease [4]: -28.2% (inactive)
tube area decrease [5]: 5.9% (inactive)
GLP1 secretion stimulation [6]: -3.1% (inactive)
inhibition of viability [7]: -1.7% (inactive)
viability decrease (inhibition) [8]: -35.9% (inactive)
viability decrease (inhibition) [9]: -10.2% (inactive)
inhibition [10]: -1.65% (inactive)

OC(CCN1CCCCC1)(c1ccccc1)c1ccccc1
parasite load remaining [1]: 89.9% (inactive) and 126% (inactive)
viability [1]: 98.8% and 84.6%
nuclear beta-catenin stimulation ([2]; at 10 µM): 0.4% (inactive)
nuclear beta-catenin stimulation ([2]; stimulation, at 2 µM): 2.1%
insulin secretion stimulation [3]: 60.4% (active)
viability decrease [4]: 12.2% (inactive)
tube area decrease [5]: 1.5% (inactive)
GLP1 secretion stimulation [6]: 3.3% (inactive)
inhibition of viability [7]: 23.9% (inactive)
viability decrease (inhibition) [8]: 27% (inactive)
viability decrease (inhibition) [9]: 2.1% (inactive)
inhibition [10]: 12.5% (inactive)

COc1ccc2cc1Oc1ccc(cc1)C[C@H]1c3c(cc4c(c3Oc3cc5c(cc3OC)CCN(C)[C@@H]5C2)OCO4)CCN1C
parasite load remaining [1]: 105% (inactive)
viability [1]: 82.3%
nuclear beta-catenin stimulation ([2]; at 10 µM): 64.7% (active)
nuclear beta-catenin stimulation ([2]; stimulation, at 2 µM): 7.1%
insulin secretion stimulation [3]: 5.5% (inactive)
viability decrease [4]: 98.1% (active)
tube area decrease [5]: 108% (active)
GLP1 secretion stimulation [6]: 1.9% (inactive)
inhibition of viability [7]: 102% (active)
viability decrease (inhibition) [8]: 123% (active)
viability decrease (inhibition) [9]: 87.3% (active)
inhibition [10]: -1.33% (inactive)
